The source made the active and inactive calls. Rule for the calls: active = hit-call score of the fitted dose curve at least 0.9, where 1 is the maximum; inactive = score below 0.9.
Each compound was assayed on Early growth response protein 1 (EGR1) transcription factor, EGR1 (gene 1958) (assay: LTEA_HepaRG_EGR1: Life Technologies and Expression Analysis (LTEA) Assay for Early growth response protein 1 (EGR1) transcription factor using HepaRG (AID 2283490)). Conditions: mRNA level, 48 h; actives raise or lower the signal.
Description: LTEA_HepaRG is a cell based, multiplexed-readout assay that uses HepaRG, a human liver cell line, with measurements taken at 48 hours after chemical dosing on a 96-well plate.LTEA_HepaRG_EGR1 is one of 102 assay component(s) measured in the LTEA HepaRG cell culture assay. It is a marker of Cell proliferation, survival, death.Data from the assay component LTEA_HepaRG_EGR1 was analyzed into 1 endpoint. This assay endpoint, LTEA_HepaRG_EGR1, was analyzed with bidirectional fitting relative to DMSO as the negative control and baseline of activity. Using a type of inducible reporter, measures of mRNA induction for gain or loss-of-signal activity can be used to understand regulation of transcription factor activity. To generalize the intended target to other relatable targets, this assay endpoint is annotated to the dna binding intended target family, where the subfamily is zinc finger.
A total of 1060 chemcials from the ToxCast library were tested in eight-point concentration-response experiments. Cell culture and cytotoxicity assays were conducted at Thermo Fisher Scientific's Custom Services facility (Madison, WI). A single lot of human HepaRG cells (Thermo Fisher Scientific, Frederick, MD) was used for the cell culture experiments. 96-well format collagen type I coated plates of human HepaRG cells were prepared using established methods. Briefly, cryopreserved HepaRG cells were thawed, plated at a density of approximately 100,000 cells/well in HepaRG Thaw, Plate, and General Purpose media (HPRG770, Thermo Fisher Scientific), and incubated for 48 hours. 0.5% DMSO was selected as vehicle control to balance the requisite need of DMSO in HepaRG cultures to maintain differentiation (for example, baseline metabolism, proportions of hepatocytes vs. cholangiocytes), while enabling further hepatic receptor pathway activation (for example, PXR and CAR) in response to chemical exposure. 48 hours after plating, the culture medium was replaced with HepaRG Serum-Free Incudtion Media. Cells were exposed to each test chemical in duplicate and maintained in CO2 incubators for another 48 hours. Chemical plates were thawed to room temperature and 200x concentrations of treatment groups were prepared. 8-point conentration-reponse curves were made with the highest exposure at 100 uM, followed by half-log dilutions, all in 0.5% DMSO. Each test plate contained variouse controls, induction positive controls (1mM phenobarbital), cytotoxicity positive controls ([…] aflatoxin B1), vehicle controls (0.5% DMSO), and total lysis controls (0.5% DMSO). Cell morphology images were taken using an Essen IncuCyte FLR automated microscope, with six 96-well plates imaged in about 24 minutes. Images were captured and exported and JPEG files. Spent culture media was transfered to black-well plates for the LDH assay, and remaining media was sorted at -80 C for later use. Cells were treated with RLT buffer and frozen until shipped for gene expression analysis. Total RNA was isolated from the cell suspension in 75 uL of Buffer RLT (Qiagen, Germantown, MD 20874) by Quintiles/Expression Analysis (Durham, NC) using a custom isolation procedure. Total RNA from each plate well was transferred to a preamplification plate. Fluidigm's 96.96 Dynamic ArrayTM (Fluidigm, Amsterdam, the Netherlands) technology was used for gene expression analyses by quantitative reverse transcription polymerase chain reaction (qRT-PCR, performed by Quintiles/Expression Analysis, Durham, NC)89. Standard TaqManTM Assays (Applied Biosystems/ThermoFisher Scientific, Foster City, CA) were used to assess the expression of 93 genes selected based on their selectivity and sensitivity to important hepatic receptors known to be modulated by environmental chemicals; importance in human hepatocyte functionality; and hepatotoxicity. […]

SMILES	outcome	AC50
C=CC(N)=O	inactive	–
Cc1cc(-c2ccc(N)c(C)c2)ccc1N	inactive	–
NS(=O)(=O)C(F)(F)C(F)(F)C(F)(F)C(F)(F)C(F)(F)C(F)(F)C(F)(F)C(F)(F)F	–	89 µM (active)
CCCCCCCCCC[N+](C)(C)CCCCCCCCCC	–	94.6 µM (active)
CC1=C2C[C@H]3[C@@H](CC=C4C[C@@H](O)CC[C@@]43C)[C@@H]2CC[C@]12O[C@@H]1C[C@H](C)CN[C@H]1[C@H]2C	inactive	–
COS(=O)(=O)OC	inactive	–
CC#Cc1cc(C)nc(Nc2ccccc2)n1	inactive	–
Cc1ccccc1CO[C@@H]1C[C@@]2(C(C)C)CC[C@]1(C)O2	inactive	–
CCOCCOC(C)=O	inactive	–
CCC(C)(CC)c1cc(NC(=O)c2c(OC)cccc2OC)on1	inactive	–
O=S(=O)(O)C(F)(F)C(F)(F)C(F)(F)C(F)(F)F	inactive	–
C[C@]12CCC(=O)C=C1CC[C@@H]1[C@@H]2CC[C@@]2(C)[C@H]1CC[C@]2(C)O	inactive	–
CCCN(CCC)N=O	inactive	–
ClC1=C(Cl)[C@]2(Cl)[C@@H]3[C@@H](Cl)[C@H]4O[C@H]4[C@@H]3C1(Cl)C2(Cl)Cl	inactive	–
C[C@]12CCC(=O)C=C1CC[C@@H]1[C@@H]2CC[C@]2(C)C(=O)CC[C@@H]12	inactive	–
CCCCCCCCOC(=O)c1ccccc1C(=O)OCCCCCCCC	inactive	–
CO/C=C(/C(=O)OC)c1ccccc1COc1cccc(C(F)(F)F)n1	inactive	–
Cc1ccccc1O	inactive	–
Oc1c(Cl)c(Cl)c(Cl)c(Cl)c1Cl	–	8.53 µM (active)
CC(C)C(=O)OCC(C)(C)C(OC(=O)C(C)C)C(C)C (stereo not given)	inactive	–

SMILES	outcome	AC50
ClC(Cl)=C(c1ccc(Cl)cc1)c1ccc(Cl)cc1	inactive	–
O=C(O)C(F)(F)C(F)(F)C(F)(F)C(F)(F)C(F)(F)C(F)(F)C(F)(F)C(F)(F)C(F)(F)F	inactive	–
O=C(O)C(F)(F)C(F)(F)C(F)(F)C(F)(F)C(F)(F)F	inactive	–
Clc1ccc(Cl)cc1	inactive	–
Cc1cc2c3c(c1)C(c1ccccc1)=N[C@@H](NC(=O)c1ccncc1)C(=O)N3CC2	inactive	–
CCNc1nc(NC(C)C)nc(SC)n1	inactive	–
CCOC(=O)C(O)(c1ccc(Cl)cc1)c1ccc(Cl)cc1	inactive	–
CCOP(=S)(OCC)SCSC(C)(C)C	inactive	–
O=C(O)C(F)(F)C(F)(F)C(F)(F)C(F)(F)C(F)(F)C(F)(F)C(F)(F)C(F)(F)F	–	83.4 µM (active)
ClC1=C(Cl)[C@]2(Cl)[C@@H]3[C@@H]4C[C@@H]([C@H]5O[C@@H]45)[C@@H]3[C@@]1(Cl)C2(Cl)Cl	inactive	–
CN(C)c1nc(=O)n(C2CCCCC2)c(=O)n1C	inactive	–
CN(C)CCO	inactive	–
ClC1=C(Cl)[C@]2(Cl)[C@@H]3[C@H]4C[C@H]([C@@H]5O[C@H]45)[C@@H]3[C@@]1(Cl)C2(Cl)Cl	inactive	–
Cc1cccc([N+](=O)[O-])c1	inactive	–
O=C(NC(=O)c1cc(F)c(F)cc1Cl)Nc1cc(F)ccc1N1CCC(C(=O)O)CC1	inactive	–
O=S(=O)(O)C(F)(F)C(F)(F)C(F)(F)C(F)(F)C(F)(F)C(F)(F)F	inactive	–
O=C(N[C@H]1CN2CCC1CC2)c1cc2ccoc2cn1	inactive	–
CCC(=O)O[C@H]1CC[C@H]2[C@@H]3CCC4=CC(=O)CC[C@]4(C)[C@H]3CC[C@]12C	inactive	–
CCCCCCOC(=O)c1ccccc1C(=O)OCCCCCC	inactive	–
Cc1ccc(O)c(C)c1	inactive	–

Reference: PubChem BioAssay (EPA / NIEHS)
